# Reference: PubChem BioAssay (NCI)
# This is part of a sample that, as a whole, favours compounds with a hit. Of some 79,000 tested, about 15% had one in any assay. Unmarked numbers belong to inactive results. Active and inactive are the calls of the source. Cut-off read from the data, not from the text of the source: active = growth inhibition above about 70%; inactive = the rest. Where a SMILES comes first, the peptide text is derived from it. The star is where a group is joined. ONp = O=[N+]([O-])c1ccc(O*)cc1; Cbz = O=C(OCc1ccccc1)*; OBn = c1ccc(CO*)cc1
# How the values were obtained:
# [1] = NCI Yeast Anticancer Drug Screen. Data for the rad50 strain (AID 155);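 note: 0% = growth of vehicle-only cultures of the same strain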; conditions: S. cerevisiae rad50 strain growth inhibition; at 50.0 µM; active compounds read high
# How it was run: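 Growth of the mutant yeast was measured after compound exposure and referenced to vehicle-treated cultures.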
# [2] = NCI Yeast Anticancer Drug Screen. Data for the mec2-1 strain (AID 157); conditions: S. cerevisiae mec2-1 strain, at 50.0 µM, active compounds read high
# How it was run: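 Test agents were screened against the mec2-1 yeast strain, with defined DNA repair or cell cycle alteration. Growth was scored as inhibition against vehicle-only controls.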
# [3] = NCI Yeast Anticancer Drug Screen. Data for the sgs1 mgt1 strain (AID 161);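 note: 0% = growth of cultures given vehicle only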; conditions: S. cerevisiae sgs1 mgt1 strain, at 50.0 µM, active compounds read high
# How it was run: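 Mutant yeast exposed to compound; growth scored against vehicle-only wells.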
# [4] = NCI Yeast Anticancer Drug Screen. Data for the cln2 rad14 strain (AID 165);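 note: 0% = growth equal to vehicle treated cultures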; conditions: S. cerevisiae cln2 rad14 strain, at 50.0 µM, active compounds read high
# How it was run: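 Growth of compound-exposed yeast (cln2 rad14 genotype) measured and expressed as inhibition relative to vehicle.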
# [5] = NCI Yeast Anticancer Drug Screen. Data for the bub3 strain (AID 167); conditions: S. cerevisiae bub3 mutant strain, at 50.0 µM, active compounds read high
# How it was run: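 Whole-cell yeast assay. The mutant strain was incubated with compounds, and growth inhibition was determined by comparison with vehicle-treated cells.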
# [6] = NCI Yeast Anticancer Drug Screen. Data for the mlh1 rad18 strain (AID 175); conditions: S. cerevisiae mlh1 rad18 strain growth inhibition; at 50.0 µM; active compounds read high
# How it was run: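 In this whole-cell yeast screen, a strain with altered DNA damage repair is challenged with compound, and its growth is measured against matched vehicle-treated controls.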
SMILES,growth inhibition [1],growth inhibition [2],growth inhibition [3],growth inhibition [4],growth inhibition [5] [%],growth inhibition [6]
O=C1/C(=C/c2ccco2)N=C2Sc3c(nc[nH]c3=O)N12,2.4%,-19.2%,6.55%,-3.65%,9.5,16.6%
N#C/C(=N\NC(=O)c1ccccc1Cl)c1ccccc1Cl,89.5% (active),79.3% (active),83% (active),82.2% (active),67.3,77.8% (active)
OCC1SC(O)C(O)C(O)C1O (configuration not stated),28.2%,-5.55%,11.8%,10.7%,25.1,19.6%
Cc1cccc(C2=N/C(=C\c3ccccc3)C(=O)O2)c1,7.15%,7.5%,18.8%,10.8%,5.75,5.35%
COC(=O)c1ccc(CS(=O)(=O)c2ccccc2)cc1,2%,-6.3%,4.6%,7.1%,14.7,-11.5%
COc1cc(C(=O)NN(C)C)cc(OC)c1OC,13.5%,0.65%,-9.95%,10.8%,-7.95,-18.5%
COc1ccc(C(=O)CC(=O)C2CCCCC2=O)cc1 (configuration not stated),-12.5%,-12.3%,-3.4%,-19.8%,19.3,-9.05%
CCOC(=O)C(NC(=O)CC)(Nc1ccc(S(=O)(=O)Nc2onc(C)c2C)cc1)C(F)(F)F (configuration not stated),-6.35%,-15.4%,-8.85%,15.6%,-6.4,-17.4%
Cc1nc(N)c2nc(SC(C)C)c(N)nc2n1,2.85%,-6.55%,0.45%,-31.2%,-20.9,17.2%
CCCCc1ccc(Nc2nc(OC)c3ncn(C4CC(O)C(CO)O4)c3n2)cc1 (configuration not stated),88.1% (active),90.2% (active),67.2%,57.8%,69.5,86.8% (active)
Cn1nnc(C(=O)O)n1,-7.75%,-4.35%,-4.7%,-19.8%,-11.4,-10.8%
CC1(C)OC(C(O)CO)C(C2COC(=S)O2)O1 (configuration not stated),1.45%,15.9%,8.45%,33.5%,12.6,-1.8%
O=C1NC(=S)S/C1=C\c1ccc2c(c1)OCO2,-22.1%,-21.3%,-4.8%,-2%,-8.05,-7.55%
CC(I)CNc1ccc(C(=O)O)c(O)c1 (configuration not stated),3.7%,-4.9%,6.15%,1%,11.6,-11.9%
Cc1ccccc1NC=O,-26%,-19.2%,-44.5%,5.9%,-36.5,-13%
CNC(=O)c1ccccc1S(=O)Cc1ccc(Br)cc1 (configuration not stated),-19.1%,-30.2%,-17.6%,8.35%,22.7,-0.95%
CN(c1ccccc1Cl)S(=O)(=O)c1ccc([N+](=O)[O-])cc1,-14.2%,-45.9%,12.2%,3.9%,26.4,-2.25%
CCOC(=O)C(C)(C)C(=O)Nc1ccccc1,5.2%,-7.6%,-3.6%,24.9%,3.6,5.7%
O=C1C(O)=CC(=C(c2ccccc2)c2ccccc2)c2cc(Br)ccc21,33.7%,26.2%,44.4%,8.9%,11.4,34.1%
CCSc1n[nH]c(=O)nc1SC,4.3%,-3.25%,-3.9%,-67%,-19.5,-0.35%
CCN(CCC#N)C(=S)Nc1ccc(C)c(C)c1,-9%,-8.55%,0%,1%,-8.6,0.1%

SMILES,growth inhibition [1],growth inhibition [2],growth inhibition [3],growth inhibition [4],growth inhibition [5] [%],growth inhibition [6]
Cc1cc(C)c2nc(N)sc2c1,24.3%,9.35%,-5.8%,-4.45%,12.4,30.1%
CCOC(=O)C(CC)(C(=O)OCC)C(C)C,15.6%,30.4%,-17.9%,-28.1%,-9.95,-6.8%
CCOC(C)(OCC)c1ccccc1,-9.15%,20.6%,-2.1%,23.5%,8.55,29.4%
NS(=O)(=O)c1ccc(NC2(C(=O)O)CCCC2)cc1,-18.4%,-9.3%,-0.9%,-9.4%,-38.5,-21.5%
C=CCC(CNC(C)=O)(C1=CCCCC1)c1ccccc1 (configuration not stated),1.95%,13%,13.1%,19.8%,17.1,12.7%
C=CCOC(=O)NC(CCC(=O)O)C(=O)O (configuration not stated),21.1%,-0.35%,19.3%,11%,3.4,21%
COC(=O)C(Cc1c[nH]c2ccccc12)NP(=O)(O)OCC1OC(n2cc(Br)c(=O)[nH]c2=O)CC1O (configuration not stated),-34.8%,-15.4%,-9.25%,-12%,-16.3,-10.1%
O=C(CCN1CCCC1)Nc1ccc2sc3ccccc3c(=O)c2n1,38.5%,-61.8%,8.75%,9.7%,16.6,10.6%
COc1cnn(-c2ccccc2)c(=O)c1Cl,-1.4%,-7.35%,-1.85%,-3.7%,0.8,-13.9%
Nc1[nH]c(=O)nc2snnc12,2.35%,-2.3%,14.9%,16.3%,6.1,-57.9%
Cc1cccn2c(C)nnc12,3.4%,25.7%,-1.35%,17.6%,28.1,12.7%
O=C1OC(=O)c2c(Br)c(Br)c(Br)c(Br)c21,5.9%,8.65%,-16.4%,-8.9%,-10.9,2.7%
Cc1ccc(Cl)cc1NC(=S)N(C)C,15.9%,16.1%,34.7%,3.75%,50.2,24.5%
c1c2c(cc3c1OCN(C1CC1)C3)OCN(C1CC1)C2,0.7%,5.6%,10%,-19.2%,-13.8,-3.35%
NC(=S)NNC(=O)c1ccncc1,13.3%,-3.1%,1.8%,10.4%,3.75,7.05%
O=C(CC1=NC2NN(c3ccccc3)C(=O)C2=C1CC(=O)c1ccc(F)cc1)c1ccc(F)cc1 (configuration not stated),40.2%,20.6%,23.2%,13.1%,5.65,38.9%
CCCCCCCCCCCCOc1ccc2ccccc2c1,-7.2%,15.9%,0.85%,-17.6%,-6.45,-8.15%
COC(CC(=O)O)CC(C)CC(C)(C)C (configuration not stated),48.5%,15.8%,38%,18.9%,24.9,40.1%
O=C(CNC(=O)C(CCC(=O)OCc1ccccc1)NC(=O)OCc1ccccc1)NCC(=O)NC(CO)C(=O)NCC(=O)Oc1ccc([N+](=O)[O-])cc1 (configuration not stated) (Cbz-E(OBn)GGSG-ONp; configuration not given here),3.75%,8.05%,21.4%,-7.85%,1.65,20.4%
Nc1ncc[nH]c1=O,-16.1%,-4.1%,1.25%,-4.1%,2.9,-20.2%
Cc1nc(N)[nH]c(=O)c1CCCNC(=O)c1cccc([N+](=O)[O-])c1,-1.55%,2.65%,11.4%,-4.7%,30.5,18.6%
